Measured values reported in PubChem BioAssay (NCI).
Values joined by “and” are separate entries in the source; they are usually repeats but may differ in a detail not shown here. Equal entries are not always repeated. Compounds without any hit were thinned out: in the full panel of roughly 83,000, 20% have a hit.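 Treatment: one concentration, 48 hours, 96-well format. Scoring: percent growth, with anything below 10 considered active.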 Active and inactive are the calls of the source.

tested on: M14 melanoma; test: NCI-60 one-dose screen, 48 h (100 = growth as untreated, 0 = no growth, -100 = all killed); settings: 10 µM unless noted
Experimental: Growth inhibition of the M14 human tumor cell line is measured as a screen for anti-cancer activity. Cells are grown in 96 well plates and exposed to the test compound for 48 hours. Compounds are tested at a single concentration, which is 10^-5 M for most compounds. The reported endpoint is percent growth (GI% or GIPRCNT), where numbers from 0 - 100% represent growth inhibition, and numbers from -100% - 0 represent cell death. For example, a value of 40 represents 60% growth inhibition. A value of 0 means no net growth occurred over the course of the experiment. A value of -40 indicates 40% of cells at the beginning of the experiment died by the end of the experiment. A value of -100 means all cells are dead at the end of the experiment.
NCI-60 Human Tumor Cell Lines Screen was performed using the standard one-dose NCI protocol, which is described in more detail at https://dtp.cancer.gov/discovery_development/nci-60/default.htm.
Compounds with GIPRCNT values below 10 were considered active. Activity score was based on GIPRCNT using the following formula: […]
Score is 0 for GIPRCNT values of 100 or above, 50 for GIPRCNT values of 0, and 100 for GIPRCNT values of -100.

SMILES | growth
CCC(Br)(CC)C(=O)NC(N)=O | 102% (inactive)
C/C(=C\c1ccn(-c2ccc(N)c(C(F)(F)F)c2)n1)[C@@H]1C[C@@H]2O[C@]2(C)CCC[C@H](C)[C@H](O)[C@@H](C)C(=O)C(C)(C)[C@@H](O)CC(=O)O1 | 21.7% (inactive)
[N-]=[N+]=CC(=O)CCC(=O)C=[N+]=[N-] | 102% (inactive)
C[C@@H]1C/C=C\C(=O)O[C@H](/C=C/C#C/C=C/C(C)(C)[C@@H](O)c2cccc(O)c2Br)[C@@H](C)/C=C/[C@H](C)C[C@H](OC(N)=O)C1 | 0.391% (active)
Oc1ccc(O)c(Cl)c1 | 95.7% (inactive) and 104% (inactive)
CCN1C(=O)NC(=O)C(C)(N2C(=O)c3c(F)c(F)c(F)c(F)c3C2=O)C1=O (stereo not given) | 24.4% (inactive)
CO/N=C1\CC[C@]2(C)[C@H]3CC[C@]4(C)C(=O)CC[C@H]4[C@@H]3C[C@@H]3SC(N)=N[C@@]32C1 | 86% (inactive)
Cc1cc[n+](CCc2ccccc2)cc1 | 97.2% (inactive) and 105% (inactive)
CC[C@H](C)[C@H]1O[C@]2(C=C[C@@H]1C)C[C@@H]1C[C@@H](C/C=C(\C)[C@@H](O[C@H]3C[C@H](OC)[C@@H](O[C@H]4C[C@H](OC)[C@@H](NC)[C@H](C)O4)[C@H](C)O3)[C@@H](C)/C=C/C=C3\CO[C@@H]4[C@H](O)C(C)=C[C@@H](C(=O)O1)[C@]34O)O2 | -68.6% (active)
COc1cc(/C=C\[N+](=O)[O-])ccc1OCc1ccccc1 | 15.5% (inactive)
NC(=O)c1c(Br)c(Br)c(Br)c(Br)c1C(=O)O (tested in a mixture with another compound) | 97.1% (inactive) and 107% (inactive)
C[C@]12CCc3sc(Nc4ccc(F)cc4)nc3C1=CC[C@@H]1[C@@H]2CC[C@]2(C)C(=O)CC[C@@H]12 | 90% (inactive)
Cc1ccc(N2CCN(CCC#N)CC2)cc1 | 98.6% (inactive)
Cc1cc[c-]cc1.Fc1c[c-]c(-c2ccccn2)c(F)c1.N#CCC[PH+](CCC#N)c1ccccc1.[Pt+2] | 21.9% (inactive)
CN(C)C(=S)SSC(=S)N(C)C | 93% (inactive) and 100% (inactive)
CC12CCC3C4CCC(=O)C=C4CCC3C1CC1CC(=O)OC12 (stereo not given) | 104% (inactive)
ClC1OC(Cl)(Cl)C(Cl)(Cl)OC1(Cl)Cl (stereo not given) | 98.1% (inactive)
CO[C@@H]([CH2][Hg][O]C(=O)c1ccccc1)[C@@H]([CH2][Hg][O]C(=O)c1ccccc1)OC | 79.5% (inactive)
O=NN(c1ccccc1)c1ccccc1 | 106% (inactive)
CSc1cc(/C=C(\C)[C@@H]2C[C@@H]3O[C@]3(C)CCC[C@H](C)[C@H](O)[C@@H](C)C(=O)C(C)(C)[C@@H](O)CC(=O)O2)n(CCNC(=O)OC(C)(C)C)n1 | 56.7% (inactive)

SMILES | growth
CC1(C)C2CCC1(CS(=O)(=O)O)C(=O)C2 (stereo not given) | 98% (inactive) and 105% (inactive)
O=C1c2ccccc2C(=O)N1N1CC1c1ccccc1 (stereo not given) | 100% (inactive)
O=C(O)C(Br)CBr (stereo not given) | 90.2% (inactive)
COc1cc2c(cc1OC)[C@@H]1C(=O)c3ccc4c(c3O[C@@H]1CO2)C[C@H](C(C)C)O4 | 75.4% (inactive)
C[C@]12CCc3nc(-c4ccc(O)c(O)c4)sc3C1=CC[C@@H]1[C@@H]2CC[C@]2(C)C(=O)CC[C@@H]12 | 63.1% (inactive)
COc1cc2c(cc1OC)-c1c3c(cc4c1[C@@H](C2)N(C)CC4)OCO3 | 54.9% (inactive)
CCN1C(=O)CC(=O)N(CC)C1=S | 105% (inactive)
COC(=O)[C@@H](C)C[C@H](Cc1ccccc1)NC(=O)c1cccc([C@@H](C[C@H](C(C)C)N(C)C(=O)[C@@H](NC(=O)[C@H]2CCCCN2C)C2CC2)OC(C)=O)n1 | 1.47% (active)
O=C(O)C(O)c1ccc(Cl)cc1 (stereo not given) | 99.9% (inactive) and 104% (inactive)
CCCCn1c(=O)c(C(=O)NCc2ccccc2Cl)c(O)c2ccccc21 | 59.4% (inactive)
Cc1cc[c-]cc1.Fc1c[c-]c(-c2ccccn2)c(F)c1.[Pt+2].c1ccc([PH+](c2ccccc2)c2ccccn2)cc1 | 62.1% (inactive)
Cc1ccc(S(=O)(=O)n2cc([C@@]3(O)C[C@H](CSC#N)OC3=O)c3ccccc32)cc1 | 66.2% (inactive)
CCOC(=O)c1ccccc1C(=O)OCC | 103% (inactive)
CC(C)CCC1C(=O)NC(=O)NC1=O | 99.9% (inactive)
CO[C@H]1[C@H](O[C@@H]2C[C@@H]3C/C=C/C(=O)O[C@@H](CO)C[C@H](O)[C@@H]4C[C@H](C)[C@H](C/C=C\C=C\[C@H](C)C[C@H](C2)O3)O4)O[C@@H](C)[C@H](O)[C@H]1O | 74.7% (inactive)
O=C(O)c1cc([N+](=O)[O-])cc([N+](=O)[O-])c1 | 95.9% (inactive)
COc1c(O)cc2c(c1OC)-c1ccc(SC)c(=O)cc1C(NC(C)=O)CC2 (stereo not given) | 15.7% (inactive)
COc1ccc(N(CC(=O)NCCC[Te]c2ccccc2)C(=O)c2ccccc2)cc1 | 32.1% (inactive)
CCCN1C(=O)NC(=O)C(CC)(N2C(=O)c3c(F)c(F)c(F)c(F)c3C2=O)C1=O (stereo not given) | -64.7% (active)
CC(Oc1ccc(-c2ccccc2)cc1)C(=O)O (stereo not given) | 102% (inactive)
